# Measurements published in the supplement of paper PMC11018630.
# Structures can show the parent of a compound that is named as a salt. ± gives the standard deviation of the averaged measurements.
# Test system: RDEB dermal fibroblasts EB119
# Test: day of extracellular matrix detachment from plate (days); higher = delayed detachment (less fibrotic matrix)
# Details: compound concentration: 10 uM
row,SMILES,day of extracellular matrix detachment from plate
1,N=C(N)NN [Aminoguanidine (hydrochloride)],26.3 ± 1.1
2,Cc1ccc(-n2nccn2)c(C(=O)N2CCN(c3nc4cc(Cl)ccc4o3)CC[C@H]2C)c1 [Suvorexant (MK-4305)],25
3,CCN(C)C(=O)Oc1cccc([C@H](C)N(C)C)c1 [Rivastigmine],30.3 ± 2.9
